# Only a selection was taken, and the strongest signals are over-represented in it overall.
# B1: Gal 9 (Canis lupus) (protein)
# chain: MAFSSSQPPYLSPGVPFSGKIQGGLQDGLKITINGTILYCNGTRFAVNFHSGHSDSDIAFHFNPRFEEGGYVVCNTKQKGSWGSEERKMQMPFQMGNPFELCFMVNSCDFKVTVNGSHFTQYSHRVPFHYVDTLSITGAVQLSYISFQSPGVWQSSSAPITQTVIHTVQTTPGQPFPNPIIPPTAYPTPTYPMPFFTSIPGGLYPSKSIIVSGTVLPGAKRFHINLRSGNDIAFHLNPRFNENTVVRNMQINNSWGSEERSLPRKMPFVQGQSFSVWIMCEGHCFKVAVDGEHLFEYYHRLKNLLAINNMEVAGDVQLTHVQT
# What was measured:
# Test in all cases: glycan array binding signal (z-score within array); higher = stronger binding
# Conditions in all cases: glycan notation: IUPAC condensed, linker removed
# [1] = target: Fuc(a1-2)Gal(b1-3)GlcNAc(b1-2)Man(a1-3)[Fuc(a1-2)Gal(b1-3)GlcNAc(b1-2)Man(a1-6)]Man(b1-4)GlcNAc(b1-4)[Fuc(a1-6)]GlcNAc
# Procedure, shortened: (§1)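 Glycan array data came from 3228 arrays in the Consortium for Functional Glycomics database, and only arrays with an available protein sequence were kept. Glycan names were put into IUPAC-condensed notation, and columns mapping to the same glycan were averaged. The binding signal is a within-array Z-score, averaged across arrays of one protein sequence run at different concentrations or buffers and across linkers. A negative Z-score can be read as non-binding.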
# [2] = target: Fuc(a1-2)Gal(b1-4)[Fuc(a1-3)]GlcNAc(b1-3)GalNAc
# Procedure, shortened: as §1
# [3] = target: Fuc(a1-2)[GalNAc(a1-3)]Gal(b1-4)Glc
# Procedure, shortened: as §1
# [4] = target: Fuc(a1-2)[GalNAc(a1-3)]Gal(b1-4)GlcNAc(b1-2)Man(a1-3)[Fuc(a1-2)[GalNAc(a1-3)]Gal(b1-4)GlcNAc(b1-2)Man(a1-6)]Man(b1-4)GlcNAc(b1-4)GlcNAc
# Procedure, shortened: as §1
# [5] = target: Fuc(a1-2)[GalNAc(a1-3)]Gal(b1-4)GlcNAc(b1-3)Gal(b1-4)GlcNAc
# Procedure, shortened: as §1
# [6] = target: Fuc(a1-2)[GalNAc(a1-3)]Gal(b1-4)GlcNAc(b1-3)Gal(b1-4)GlcNAc(b1-3)Gal(b1-4)GlcNAc
# Procedure, shortened: as §1
# [7] = target: Fuc(a1-2)[GalNAc(a1-3)]Gal(b1-4)[Fuc(a1-3)]GlcNAc(b1-3)GalNAc
# Procedure, shortened: as §1
# [8] = target: Fuc(a1-3)[Gal(b1-4)]GlcNAc(b1-6)[Gal(b1-3)GlcNAc(b1-3)]Gal(b1-4)Glc
# Procedure, shortened: as §1
# [9] = target: Fuc(a1-3)[Gal(b1-4)]GlcNAc6S
# Procedure, shortened: as §1
# [10] = target: Fuc(a1-4)GlcNAc
# Procedure, shortened: as §1
# [11] = target: Gal(a1-3)Gal(b1-3)GlcNAc(b1-3)GalNAc
# Procedure, shortened: as §1
# [12] = target: Gal(a1-3)GalNAc
# Procedure, shortened: as §1
# [13] = target: Gal(b1-3)GalNAc(a1-3)[Fuc(a1-2)]Gal(b1-4)Glc
# Procedure, shortened: as §1
# [14] = target: Gal(b1-3)[Fuc(a1-4)]GlcNAc(b1-2)Man(a1-3)[Gal(b1-3)[Fuc(a1-4)]GlcNAc(b1-2)Man(a1-6)]Man(b1-4)GlcNAc(b1-4)[Fuc(a1-6)]GlcNAc
# Procedure, shortened: as §1
# [15] = target: Gal(b1-3)[Fuc(a1-4)]GlcNAc(b1-3)Gal(b1-3)[Fuc(a1-4)]GlcNAc
# Procedure, shortened: as §1
# [16] = target: Gal(b1-4)GlcNAc(b1-2)Man(a1-3)Man(b1-4)GlcNAc(b1-4)GlcNAc
# Procedure, shortened: as §1
# [17] = target: Gal3S(b1-3)GalNAc
# Procedure, shortened: as §1
# [18] = target: Gal3S(b1-3)GlcNAc
# Procedure, shortened: as §1
# [19] = target: Gal3S(b1-4)Glc6S
# Procedure, shortened: as §1
# [20] = target: Gal3S(b1-4)GlcNAc
# Procedure, shortened: as §1
# [21] = target: GalNAc(a1-3)GalNAc(b1-3)Gal(a1-4)Gal(b1-4)GlcNAc
# Procedure, shortened: as §1
# [22] = target: Glc(a1-4)Glc
# Procedure, shortened: as §1
# [23] = target: Glc(b1-4)Glc
# Procedure, shortened: as §1
# [24] = target: GlcA(b1-3)GlcNAc
# Procedure, shortened: as §1
# [25] = target: GlcNAc(b1-2)Man(a1-3)[GlcNAc(b1-2)Man(a1-6)]Man(b1-4)GlcNAc(b1-4)GlcNAc
# Procedure, shortened: as §1
# [26] = target: GlcNAc(b1-2)[GlcNAc(b1-6)]Man(a1-6)[GlcNAc(b1-2)Man(a1-3)][GlcNAc(b1-4)]Man(b1-4)GlcNAc(b1-4)GlcNAc
# Procedure, shortened: as §1
# [27] = target: GlcNAc(b1-3)Man
# Procedure, shortened: as §1
# [28] = target: GlcNAc6S(b1-3)Gal(b1-4)GlcNAc
# Procedure, shortened: as §1
# [29] = target: Man(a1-3)[Man(a1-6)]Man(a1-6)[Man(a1-3)]Man
# Procedure, shortened: as §1
# [30] = target: Neu5Ac(a2-3)Gal(b1-3)[Neu5Ac(a2-6)]GalNAc
# Procedure, shortened: as §1
# [31] = target: Neu5Ac(a2-3)Gal(b1-4)[Fuc(a1-3)]GlcNAc(b1-3)Gal
# Procedure, shortened: as §1
# [32] = target: Neu5Ac(a2-6)Gal(b1-4)GlcNAc(b1-3)GalNAc
# Procedure, shortened: as §1
# [33] = target: Neu5Ac(a2-6)GalNAc(b1-4)GlcNAc
# Procedure, shortened: as §1
# [34] = target: Neu5Ac(a2-8)Neu5Ac(a2-3)[Gal(b1-3)GalNAc(b1-4)]Gal(b1-4)Glc
# Procedure, shortened: as §1
# [35] = target: Neu5Ac(a2-8)Neu5Ac(a2-8)Neu5Ac(a2-8)Neu5Ac(a2-3)[GalNAc(b1-4)]Gal(b1-4)Glc
# Procedure, shortened: as §1
# [36] = target: Neu5Ac(b2-6)Gal(b1-4)GlcNAc
# Procedure, shortened: as §1
# [37] = target: Neu5Gc(a2-3)Gal(b1-3)GlcNAc
# Procedure, shortened: as §1
binder,measurement,setting,value
B1,glycan array binding signal (z-score),[1],-0.285
same,glycan array binding signal (z-score),[2],-0.26
same,glycan array binding signal (z-score),[3],2.88
same,glycan array binding signal (z-score),[4],9.39
same,glycan array binding signal (z-score),[5],5.36
same,glycan array binding signal (z-score),[6],2.68
same,glycan array binding signal (z-score),[7],-0.288
same,glycan array binding signal (z-score),[8],-0.156
same,glycan array binding signal (z-score),[9],-0.337
same,glycan array binding signal (z-score),[10],-0.346
same,glycan array binding signal (z-score),[11],0.104
same,glycan array binding signal (z-score),[12],-0.296
same,glycan array binding signal (z-score),[13],3.45
same,glycan array binding signal (z-score),[14],-0.287
same,glycan array binding signal (z-score),[15],-0.315
same,glycan array binding signal (z-score),[16],0.09
same,glycan array binding signal (z-score),[17],5.93
same,glycan array binding signal (z-score),[18],0.396
same,glycan array binding signal (z-score),[19],3.83
same,glycan array binding signal (z-score),[20],0.222
same,glycan array binding signal (z-score),[21],3.04
same,glycan array binding signal (z-score),[22],-0.327
same,glycan array binding signal (z-score),[23],-0.311
same,glycan array binding signal (z-score),[24],-0.341
same,glycan array binding signal (z-score),[25],-0.332
same,glycan array binding signal (z-score),[26],-0.338
same,glycan array binding signal (z-score),[27],-0.347
same,glycan array binding signal (z-score),[28],-0.104
same,glycan array binding signal (z-score),[29],-0.346
same,glycan array binding signal (z-score),[30],-0.055
same,glycan array binding signal (z-score),[31],-0.343
same,glycan array binding signal (z-score),[32],-0.178
same,glycan array binding signal (z-score),[33],-0.345
same,glycan array binding signal (z-score),[34],-0.302
same,glycan array binding signal (z-score),[35],-0.331
same,glycan array binding signal (z-score),[36],-0.331
same,glycan array binding signal (z-score),[37],0.216

# Reference: the supplement of paper PMC8728848
